Dicer processing: inhibitors of Dicer pre-microRNA processing, primary screen, biochemical, cat-ELCCA, chemiluminescence; Endoribonuclease Dicer (Homo sapiens), Q9UPY3; cat-ELCCA pre-miR-21 Dicer processing; stronger effect = higher value; hit rate 6% among 47,000; z-score at 25 µM; in the data active = z-score above about 3, passing the limit was not always enough;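 also: higher signal means more uncleaved substrate so more Dicer inhibition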
Target sequence (Q9UPY3 whole entry, looked up): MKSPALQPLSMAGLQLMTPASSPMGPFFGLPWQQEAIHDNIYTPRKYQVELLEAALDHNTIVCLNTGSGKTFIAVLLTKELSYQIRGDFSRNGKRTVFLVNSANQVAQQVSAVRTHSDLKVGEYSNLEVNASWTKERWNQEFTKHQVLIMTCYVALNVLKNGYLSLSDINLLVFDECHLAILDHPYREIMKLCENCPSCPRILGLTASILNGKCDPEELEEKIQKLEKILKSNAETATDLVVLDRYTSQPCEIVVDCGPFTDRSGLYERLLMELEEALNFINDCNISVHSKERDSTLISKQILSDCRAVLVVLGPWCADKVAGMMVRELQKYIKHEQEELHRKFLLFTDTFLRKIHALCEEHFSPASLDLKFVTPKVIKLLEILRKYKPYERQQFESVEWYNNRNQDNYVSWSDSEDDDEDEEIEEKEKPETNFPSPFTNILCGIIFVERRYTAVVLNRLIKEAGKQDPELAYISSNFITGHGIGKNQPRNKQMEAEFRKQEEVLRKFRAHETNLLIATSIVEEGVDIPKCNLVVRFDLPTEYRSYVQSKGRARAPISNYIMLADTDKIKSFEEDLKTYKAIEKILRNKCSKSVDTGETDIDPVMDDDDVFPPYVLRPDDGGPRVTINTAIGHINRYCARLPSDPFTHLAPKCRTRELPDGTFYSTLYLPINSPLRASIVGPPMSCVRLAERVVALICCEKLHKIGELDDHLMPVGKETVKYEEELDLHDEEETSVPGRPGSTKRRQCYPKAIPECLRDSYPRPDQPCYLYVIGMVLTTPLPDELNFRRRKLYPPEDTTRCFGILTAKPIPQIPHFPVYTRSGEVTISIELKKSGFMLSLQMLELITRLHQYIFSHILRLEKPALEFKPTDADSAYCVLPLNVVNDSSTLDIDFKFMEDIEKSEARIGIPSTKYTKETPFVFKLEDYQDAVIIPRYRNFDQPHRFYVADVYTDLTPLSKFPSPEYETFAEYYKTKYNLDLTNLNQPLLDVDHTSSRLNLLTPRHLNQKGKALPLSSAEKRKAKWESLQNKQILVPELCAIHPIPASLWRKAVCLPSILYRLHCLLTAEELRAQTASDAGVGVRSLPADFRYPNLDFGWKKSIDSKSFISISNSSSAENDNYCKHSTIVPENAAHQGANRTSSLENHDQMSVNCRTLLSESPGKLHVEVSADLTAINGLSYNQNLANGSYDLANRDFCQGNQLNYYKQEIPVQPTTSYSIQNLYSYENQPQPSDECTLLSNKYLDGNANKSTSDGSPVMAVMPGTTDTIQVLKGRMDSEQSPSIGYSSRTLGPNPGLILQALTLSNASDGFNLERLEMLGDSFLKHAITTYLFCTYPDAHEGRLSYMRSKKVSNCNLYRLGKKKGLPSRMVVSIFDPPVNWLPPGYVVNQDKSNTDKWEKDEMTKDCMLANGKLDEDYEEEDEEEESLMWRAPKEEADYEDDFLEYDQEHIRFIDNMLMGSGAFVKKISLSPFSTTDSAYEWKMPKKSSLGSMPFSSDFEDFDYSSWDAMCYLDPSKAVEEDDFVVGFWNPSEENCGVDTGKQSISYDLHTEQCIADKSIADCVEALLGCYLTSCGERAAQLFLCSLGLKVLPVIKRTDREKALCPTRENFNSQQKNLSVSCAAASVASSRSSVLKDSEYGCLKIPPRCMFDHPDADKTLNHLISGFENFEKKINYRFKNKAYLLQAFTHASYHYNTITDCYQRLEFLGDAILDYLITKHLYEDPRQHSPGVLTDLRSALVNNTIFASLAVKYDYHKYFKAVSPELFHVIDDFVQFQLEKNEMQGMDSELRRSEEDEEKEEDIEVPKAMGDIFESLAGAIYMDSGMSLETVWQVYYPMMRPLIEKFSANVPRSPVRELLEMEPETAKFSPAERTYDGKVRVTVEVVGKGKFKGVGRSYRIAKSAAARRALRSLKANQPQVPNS
Large screens that a line does not name were inactive. Many of the other results were omitted from the sample, so hits are more common in it than they were.

O=C(NC1CN2CCC1CC2)c1cccc(Cl)c1 (stereo not given)	none
Cc1cc(OC(=O)N(C)C)nc(SCc2c(F)cccc2Cl)n1	none
Cc1cccc(NC2=NCC(C)S2)c1 (stereo not given)	none
Cc1ccc(-n2c(SCC(C)C)nc3cccc(F)c3c2=O)cc1C	none
Oc1ccc(Br)cc1CN1CCN(Cc2cccc(F)c2)CC1	Dicer processing 7
O=C(CNC1CCCCC1)c1ccc(O)c(O)c1	Dicer processing 10
O=C(O)c1cn(Cc2ccc(Cl)cc2)c2ccccc12	none
COc1ccc(OC)c(NC2=NCCS2)c1	Dicer processing 3.1
CC(=O)CC(c1ccc([N+](=O)[O-])cc1)c1c(OC(C)=O)c2ccccc2oc1=O (stereo not given)	none
CCC1=C[C@@H]2CN3CCc4c([nH]c5ccccc45)[C@@](C(=O)OC)(C2)[C@@H]13	none
COc1ccccc1CN1CCN(Cc2cc(Br)ccc2O)CC1	Dicer processing 8
O=C(NC(=S)Nc1ccccc1OC(F)(F)F)Oc1ccccc1	none
C=CCSc1nnc(OC(=O)N(C)C)n1-c1cccc(C(F)(F)F)c1	none
CC(O)(CS(=O)(=O)c1ccc(F)cc1)C(=O)Nc1ccc(C#N)c(C(F)(F)F)c1 (stereo not given)	none
Cc1ccc(NC2=NCCS2)cc1Cl	none
CCOC(=O)C1=C(N)Oc2c(c(=O)oc3ccccc23)C1c1ccc(OC)cc1 (stereo not given)	Dicer processing 3
CN1[C@H]2C[C@H](OC(=O)[C@H](CO)c3ccccc3)C[C@@H]1[C@@H](O)C2	none
COCc1cc(OC(=O)N(C)C)nc(-c2cccc(C)c2)n1	none
CN(C)C(=O)Oc1ccc2c(=O)c(Oc3ccccc3Br)c(C(F)(F)F)oc2c1	none
O=C(NC(=S)Nc1cc(C(F)(F)F)cc(C(F)(F)F)c1)Oc1ccccc1	none
S=C1NC2=C(CCc3ccccc32)C(c2cccnc2)N1 (stereo not given)	none
CN(C)C(=O)Oc1noc2ccc(Cl)cc12	none
CSc1nc(OC(=O)N(C)C)cc(-c2ccccc2)n1	Dicer processing 3.7
CC(=O)OC1CCC2(C)C3CCC4(C)C(OC(C)=O)CCC4C3CC(O)[C@@]2(O)C1 (stereo not given in full)	none
COc1cc(C2NN=C3C4CCN(CC4)C32)cc(OC)c1OC (stereo not given)	none
COc1cccc(CNC2CN3CCC2CC3)c1OC (stereo not given)	none
c1coc(CNCCc2ccc3c(c2)OCO3)c1	Dicer processing 7.7
C=CCSc1nc2ccccc2c(=O)n1-c1cc(OC)c(Cl)cc1OC	none
O=C1C(=Cc2ccco2)C(=O)N(c2ccccc2)C(=S)N1c1ccccc1	Dicer processing 3.3
Oc1ccc(Br)cc1CN1CCN(Cc2ccc(F)cc2)CC1	Dicer processing 3.3
C[C@@]12C[C@H](O)CCN1CCc1ccccc12	none
CSc1ccc(CN2CCN(Cc3ccc(Cl)cc3)CC2)cc1	none
Cn1cncc1C(O)c1ccccc1 (stereo not given)	none
Cc1ccc(NC(=S)N2CCOC2c2cccnc2)cc1Cl (stereo not given)	none
CN(C)C(=O)Oc1nnc(SCc2ccccc2)n1-c1cccc(Cl)c1	none
C=C(C)Cc1c(C)nc(SCC(=O)C(C)(C)C)nc1OC(=O)N(C)C	none
O=c1c2ccccc2[nH]c(=S)n1-c1ccc(Br)cc1Cl	none
C/C(=C\c1ccc(Cl)cc1Cl)[N+](=O)[O-]	none
Cc1nc2ccccc2c(=O)n1-c1cc(F)c(F)cc1F	none
CCC1C(C#N)=C(N)Oc2c1c(=O)oc1ccccc21 (stereo not given)	none
Fc1ccc(CNCCc2c[nH]c3ccccc23)cc1F	none
CC(C)C1(C)N=C(c2ncccc2C(=O)O)NC1=O (stereo not given)	Dicer processing 3.2
CCN(CC)C(=O)Oc1nc(-c2ccccn2)nc(COC)c1CC1CC1	none
CCOc1ccccc1Oc1c(C)oc2cc(OC(=O)N(C)C)ccc2c1=O	none
O=C1NC(=O)C(O)(c2c[nH]c3ccccc23)C(=O)N1	none
O=C(c1ccco1)c1cn(CCCOc2ccccc2Cl)c2ccccc12	none
CC1CN=C(Nc2cccc(C(F)(F)F)c2)S1 (stereo not given)	none
COc1ccc(Br)c(NC2=NCCS2)c1	none
O=c1c2ccccc2nc(/C=C/c2ccc(O)cc2)n1-c1ccc(O)cc1	none
CSc1ccc(CN2CCN(Cc3cc(Br)ccc3O)CC2)cc1	Dicer processing 6.1
CC1(C)CN=C(NCc2ccccn2)S1	Dicer processing 4
C=CCc1cc(C)cc(-n2nc3ccccc3n2)c1O	none
CC12CCC3(C=C1CCC1C2CCC2(C)C(O)CCC12)OCCO3 (stereo not given)	none
CC(=O)c1ccc(Cl)c(-n2c(=S)[nH]c3ccccc3c2=O)c1	none
COc1ccc(CSC2C(C(=O)NNC(=O)c3ccc(Cl)cc3Cl)C3CCN2CC3)cc1 (stereo not given)	none
Cc1ccc(-c2nc(OC(=O)N(C)C)cc(C(F)(F)F)n2)cc1Cl	none
COCc1cc(OC(=O)N(C)C)nc(Cc2c(Cl)cccc2Cl)n1	none
Cc1ccc(S(=O)(=O)N2CCCCC2c2cccnc2)cc1 (stereo not given)	none
COc1cccc(-n2c(/C=C/c3ccco3)nc3ccccc3c2=O)c1	none
O=C(CNc1ccc(-c2ccccc2)cc1)Nc1ccc(Cl)cc1C(=O)c1ccccc1Cl	none
CC1(C)CCC(C)(C)c2cc(-c3csc(CS(=O)(=O)C(C)(C)C)n3)ccc21	none
CCOc1ccc(Br)cc1/C=C(\C)[N+](=O)[O-]	none
Fc1ccc(CNC2CN3CCC2CC3)cc1 (stereo not given)	Dicer processing 3.1
CCOC(=O)C1=C(N)Oc2c(c(=O)oc3ccccc23)C1c1ccccc1 (stereo not given)	none
O=C(Cn1cc(C(=O)c2ccccc2)c2ccccc21)NCc1ccc2c(c1)OCO2	Dicer processing 3.5
CCc1ccc(CNCCc2ccc3c(c2)OCO3)cc1	none
CC1CC(O)(c2ccccc2)C(C)CN1C (stereo not given)	Dicer processing 3.6
COc1ccccc1N1CCN(Cc2ccccc2F)CC1	none
Cc1ccc2[nH]c(=S)n(-c3ccc(Br)c(C)c3)c(=O)c2c1	none
CSc1ccc(CN2CCN(Cc3ccc(F)cc3)CC2)cc1	none
O=C(NNS(=O)(=O)c1ccc(C(F)(F)F)cc1)C1(O)CN2CCC1CC2 (stereo not given)	none
Clc1cccc(CN2CCN(Cc3cccc(Br)c3)CC2)c1	none
Cc1onc(-c2ccccc2Cl)c1C(=O)Nc1ccc(Cl)cc1C(=O)c1ccccc1	none
C=CCc1c(C)nc(-c2ccc(F)c(Cl)c2)nc1OC(=O)N(C)C	none
CCCCCCn1c2ccc(C(=O)O)cc2c2cc(C(=O)O)ccc21	none
COc1ccc(O)c(CN2CCN(Cc3ccc(Br)cc3)CC2)c1	Dicer processing 5.1
CC(=O)Nc1ccc(C#N)c(C(F)(F)F)c1	Dicer processing 5.6
O=C1NC(=O)C(=Cc2ccc(Cl)cc2Cl)C(=O)N1	none
O=C1/C(=C\c2ccc(C(F)(F)F)cc2)N2CCC1CC2	none
c1cc2c(cc1CCNCc1ccc3c(c1)OCO3)OCO2	none
Cc1ccc2nc(C(F)(F)F)n(-c3ccc(Cl)cc3)c(=O)c2c1	none
CN1CCc2c(sc3c2C(=O)NC(c2cccnc2)N3)C1 (stereo not given)	none
O=c1c2ccccc2[nH]c(=S)n1-c1ccc(F)cc1F	none
c1ccc(CCNCc2ccc3c(c2)OCO3)cc1	none
N#Cc1ccc(NC(=O)c2c(F)cccc2F)cc1C(F)(F)F	none
CCNCC(O)c1ccc([N+](=O)[O-])cc1 (stereo not given)	none
CCOC(=O)C1=C(N)OC(C)=C(C(C)=O)C12C(=O)Nc1ccccc12 (stereo not given)	none
COc1cccc(-n2c(/C=C/c3c[nH]c4ccccc34)nc3ccccc3c2=O)c1	Dicer processing 3.4

Screening data deposited in PubChem by Center for Chemical Genomics, University of Michigan.
